{"source": "PubChem BioAssay", "note": "Calls of active or inactive are those of the source.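 The calls were made as follows: active = primary screen hit whose calcium fluorescence ratio, in both repeats, exceeds the weak agonist control mean by 3 SD; inactive = the rest.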"}
{"tested_on": "TRPC4 beta (transient receptor potential cation channel C4), mouse", "experiment": "positive allosteric modulators of mouse TRPC4, confirmation, cell-based, Fluo-4, HEK293 TRPC4beta/mu-opioid (AID 2555)", "conditions": "DAMGO EC20, Fluo-4 calcium flux, at 10 µM; hits give high values"}
{"smiles": "CN1CCC(CNC(=O)Nc2ccccc2)(c2ccccc2)CC1", "outcome": "inactive"}
{"smiles": "Cc1ccc(C)c(OCCCCCn2ccnc2)c1", "outcome": "inactive"}
{"smiles": "CN(C)C(CNC(=O)c1ccc2ccccc2n1)c1ccccc1", "note": "(stereo not given)", "outcome": "inactive"}
{"smiles": "CCn1cc(CN2CCC(n3nccc3NC(=O)CCOc3ccccc3)CC2)cn1", "outcome": "inactive"}
{"smiles": "CCOC(=O)C1(CCOc2ccccc2)CCN(Cc2cnc(C)s2)CC1", "outcome": "inactive"}
{"smiles": "CCN1CCN(c2ccc(S(=O)(=O)N3CCOCC3)cc2NC(=O)C(C)Oc2cccc(Cl)c2)CC1", "note": "(stereo not given)", "outcome": "inactive"}
{"smiles": "CN(CCc1nc2ccc(Cl)cc2[nH]1)Cc1nc(CC2CC2)no1", "outcome": "inactive"}
{"smiles": "COc1ccccc1CCC(=O)Nc1cc(S(=O)(=O)N2CCCCC2)ccc1N1CCN(C)CC1", "outcome": "inactive"}
{"smiles": "CCCCC(=O)NNC(=S)NC(=O)c1ccc(C)cc1", "outcome": "inactive"}
{"smiles": "Cc1ccc(C2N(c3ccc(Cl)c(Cl)c3)C(=O)C3CCCN32)o1", "note": "(stereo not given)", "potentiation": "22% (active)"}
{"smiles": "COc1ccccc1N1CCN(C(c2cccs2)C(C)NC(=O)c2cccs2)CC1", "note": "(stereo not given)", "outcome": "inactive"}
{"smiles": "O=C(Nc1nnc(-c2ccccc2Cl)o1)c1nc2ccccc2s1", "outcome": "inactive"}
{"smiles": "CCOC(=O)C1(CC2CCCCO2)CCN(Cc2c(C)cc(C)cc2-n2cccn2)CC1", "note": "(stereo not given)", "outcome": "inactive"}
{"smiles": "Cc1ccccc1OCC(=O)NNC(=S)NC(=O)c1ccco1", "outcome": "inactive"}
{"smiles": "Cc1ccc(C2(O)CN(c3ccccc3C)C3=[N+]2CCS3)cc1", "note": "(stereo not given)", "outcome": "inactive"}
{"smiles": "Cc1ccccc1C(=O)NNC(=S)NC(=O)c1ccccc1", "outcome": "inactive"}
{"smiles": "Cc1ccc(C(=O)NC(=S)NNC(=O)c2ccccc2)cc1", "outcome": "inactive"}
{"smiles": "Fc1ccc(-c2nnc(CN3CCN(c4ncc(C(F)(F)F)cc4Cl)CC3)o2)cc1", "outcome": "inactive"}
{"smiles": "CNCCCOc1ccc2c(c1)CCC2", "potentiation": "29% (active)"}
{"smiles": "CCN(CCCNS(=O)(=O)c1cc(-c2cc(C)no2)ccc1C)Cc1ccccc1", "outcome": "inactive"}
{"smiles": "CCOC(=O)c1oc2ccc(OC)cc2c1NC(=O)CN1CCN(C)CC1", "outcome": "inactive"}
{"smiles": "COc1ccc(C(CNC(=O)c2cc(SC)ccc2Cl)N(C)C)cc1", "note": "(stereo not given)", "outcome": "inactive"}
{"smiles": "O=C(NCCc1ccccn1)C(F)(F)C(F)(F)C(F)(F)C(F)(F)C(F)(F)C(F)F", "outcome": "inactive"}
{"smiles": "CCCCCSc1nnc2c(n1)OC(c1cccn1C)N(C(C)=O)c1ccccc1-2", "note": "(stereo not given)", "outcome": "inactive"}
{"smiles": "COc1ccc(-c2cc(C#N)nc(N3CCNCC3)n2)cc1", "outcome": "inactive"}
{"smiles": "Cc1ccccc1NC(=S)NCCc1ccccn1", "outcome": "inactive"}
{"smiles": "Cn1c(CN2CCN(c3cccc(Cl)c3)CC2)nc2ccccc21", "outcome": "inactive"}
{"smiles": "O=C(Cn1c(-c2ccccc2)c[n+]2ccsc12)c1ccc(Br)cc1", "outcome": "inactive"}
{"smiles": "CCn1c(N2CCN(Cc3ccc([N+](=O)[O-])cc3)CC2)nc2ccccc21", "outcome": "inactive"}
{"smiles": "CN(C)C(CNC(=S)Nc1ccc(F)cc1)c1cccnc1", "note": "(stereo not given)", "outcome": "inactive"}
{"smiles": "COc1ccc(C(=O)NC(=S)NNC(=O)c2c(-c3ccccc3)noc2C)cc1OC", "outcome": "inactive"}
{"smiles": "CC1CC(C)CN(CCCNC(=O)COc2cc(=O)n(C)c3ccccc23)C1", "note": "(stereo not given)", "outcome": "inactive"}
{"smiles": "CN(C)CCCN(C(=O)c1ccc(C(=O)c2ccccc2)cc1)c1nc2ccc(F)cc2s1", "outcome": "inactive"}
{"smiles": "CCCCN(CC)CCNC(=O)c1cc2cc3ccc(Cl)cc3nc2o1", "potentiation": "47% (active)"}
{"smiles": "COc1ccc(C(=O)NC(=S)NNC(=O)CCc2ccccc2)cc1", "outcome": "inactive"}
{"smiles": "CCN(CC)CCSc1nc2ccc(OC)cc2[nH]1", "outcome": "inactive"}
{"smiles": "Cc1ccc(C)c(OCCCCn2ccnc2)c1", "outcome": "inactive"}
{"smiles": "Cc1nc(/N=C(\\N)NC(=O)NC2CCCCC2)nc2ccccc12", "outcome": "inactive"}
{"smiles": "COC(=O)[C@@]1(Cc2ccc(F)cc2)[C@H]2c3cc(C(=O)N(C)C)n(CCc4ccccn4)c3C[C@H]2CN1C(=O)c1ccccc1", "outcome": "inactive"}
{"smiles": "O=C(CNS(=O)(=O)c1ccc2ccccc2c1)NCCc1ccccn1", "outcome": "inactive"}
